Assay results taken from the supplement of paper PMC6555819.

system: VDR:RXRa (NR concentration 270 nM, RXRa partner concentration 90 nM); assay: PBM binding z-score (relative to random genomic background probes); higher = stronger binding; sequences stand for … in GC…GCGATTGACAGCGTAGAATGAAGG
Protocol: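 Protein-binding microarray (Agilent 4x180K custom design, double-stranded 60-nt probes: 5' GC cap, 34-nt variable region, 24-nt constant primer region; full probe sequence given). Purified or IVT nuclear receptor:RXRα heterodimers (3:1 NR:RXRα, mostly 270:90 nM) or homodimers were incubated for 1 h in PBS with 2% milk and no ligand, then detected with Alexa488 antibodies. Fluorescence from o1-orientation probes (~5 replicates averaged) was converted to z-scores against 500 random hg19 background probes. Variable regions are seed direct-repeat (DR0–DR5) sites, all their single-nucleotide variants and half-site ablations.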

Sequence | PBM binding z-score
CCTACTGTGCCATCAGGTCATTGATATCAACGTT | 2.56
GCGTATAGGTAATACAAGGTGAAAGTCCGATTGT | 0.306
ATACCATGGTGATCGTGAGGTCGTTGATACTAAC | 2.03
CCACGGAGGACAACAGGAGGTCAGAGCTGCCAGA | 2.13
CCTTACGGGTCACTCCAGGTTATCGCATCGGAGT | 4.2
ATCTCTAGGTAAAGTTCAGGGAAAGATCGATAGA | 1.73
CCAGACATGTGAAAGGTAACTCAGTCTGGTACGC | 0.207
CCTAGCTGGCCAGGGTCACTCAAGCATTTCGCTT | 2.36
GTACCAAAGTGAATAGGTCGTTGATGAGTAGGCG | 0.0078
TAGCCTAGGTCATGCGGGCCGGTATAGTGTCGGC | 2.22
CCTATTAGTTGACCATAAGGGCAGCCGAAGCTCG | 0.304
CAGCCTAGGTCAGGGCCAGTATGGGAGGAACGTT | -0.0336
TTACCAAGGTGAGCTTAGGTCGTTGATCCAACTC | 0.561
TAGAGTAGGTTAGTCGGGGCATTCAGCCAACATA | 2.52
GCTCGGAGGACAAGGTCAGAGTTTTGTCCGTAGA | 1.65
TGAATGAGGTTAAAGATCAAGGAACGTGGCGTCG | 2.09
CAACCAAGGTGAACAAGGTCGTTGATTACTATTC | 5.89
TAGGCTAGGTCATTCAGGGGCCAGTATAGAAAGC | 3.24
TCGAGTAGGTTAGAGGCATTCAGAATGGCGTCGA | -0.327
TCGAATAGGTTACCAATGGGGCATTCAGCTTTCT | 0.811

Sequence | PBM binding z-score
TCTTGTAGATAAACAGGAGGTTAAGAAAGATCGA | 0.873
CCTTACGGGTCAAGGTTATAGCTCGGGTGGTACG | 3.3
CCTACTGGGCCATTCAGAGGTCCTTGATCATATG | -0.591
GGAAGGAGGGCAAGTTGATAGCAGAGTTTGATGG | 0.934
ACTAGCAGGCCAAGTTGGGGTCACTCAAACAAAG | 4.77
GATACAGGGTCTGCTAGAGGCCAGAGTATGGAAA | -0.492
CCTGCTAGGTCAATGGTTAGCTAAAGCAGCTCGC | 0.802
TTACCAAGGTGAAAGGTCGTTGTTGCACGCCTTG | 3.24
CCGACTGGCGCAAAGGTTACCATACTCAGTACGA | 0.854
AATGCAGGGTCATCGTAGGCCAGAGTACGCACAG | 5.1
CGTCCAAGGTCAAGGTCAGCGAAAGAGACTCGAA | 4.97
ACTCGCAGGACAAAGGTCAGAGCTACGCCAGTGA | 2.77
AGTCAAAGTTCACTCGGTAACGTAAGATTCAGCT | 4.31
TCCTGTAGATCAGCAGGTTAAGAAAGCTGGCCAA | 0.177
TAGCCTAGGTGATGGGCCAGTATACCACGCGAAC | -0.726
TATACAGGGTCAAAGGCCAGATTACGAATGTCGA | 4.85
CCGACTGTGGCAAAGGTTACCATACTCAGTACGA | 1.03
CAAACTAGGTCACGAAGGGTCAAAGTCGAATGAC | 6.99
AGAATGAGATTATACGTAGATCAGGGAAGAAAGT | -0.367
CCTAGTTGGTTAGGAGGTCACACACCGGATATGA | 3.56
